# Experimental data published in the supplement of paper PMC8728848.
# About 410 targets per protein were measured; listed, in parts, are those with the strongest signals and a random draw of the rest.
# Key:
# Experiment in all cases: glycan array binding signal (z-score within array); higher = stronger binding
# Settings in all cases: glycan notation: IUPAC condensed, linker removed
# [1] = biological target: Fuc(a1-2)Gal(b1-3)GalNAc(b1-3)Gal(a1-4)Gal(b1-4)Glc
# How it was run: (§1)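 The binding signal is a Z-score computed within each array and averaged over linkers. Arrays of the same protein sequence at different concentrations or buffers were also averaged together. Data originate from 3228 arrays in the Consortium for Functional Glycomics database, kept only where the protein sequence was available.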
# [2] = biological target: Fuc(a1-2)Gal(b1-4)[Fuc(a1-3)]GlcNAc
# How it was run: as §1
# [3] = biological target: Fuc(a1-2)[Gal(a1-3)]Gal(b1-3)GlcNAc(b1-6)GalNAc
# How it was run: as §1
# [4] = biological target: Fuc(a1-2)[GalNAc(a1-3)]Gal(b1-4)GlcNAc(b1-3)Gal(b1-4)GlcNAc
# How it was run: as §1
# [5] = biological target: Fuc(a1-2)[GalNAc(a1-4)]Gal(b1-4)GlcNAc
# How it was run: as §1
# [6] = biological target: Fuc(a1-2)[GalNAc(b1-3)]Gal
# How it was run: as §1
# [7] = biological target: Fuc(a1-3)[Gal(b1-4)]GlcNAc(b1-2)Man(a1-3)[Fuc(a1-3)[Gal(b1-4)]GlcNAc(b1-2)Man(a1-6)]Man(b1-4)GlcNAc(b1-4)GlcNAc
# How it was run: as §1
# [8] = biological target: Gal(a1-3)Gal(b1-3)GlcNAc(b1-3)GalNAc
# How it was run: as §1
# [9] = biological target: Gal(a1-3)Gal(b1-3)GlcNAc(b1-6)GalNAc
# How it was run: as §1
# [10] = biological target: Gal(a1-3)Gal(b1-4)GlcNAc(b1-6)GalNAc
# How it was run: as §1
# [11] = biological target: Gal(b1-3)GlcNAc(b1-6)GalNAc
# How it was run: as §1
# [12] = biological target: Gal(b1-3)GlcNAc6S
# How it was run: as §1
# [13] = biological target: Gal(b1-3)[Neu5Ac(a2-6)]GlcNAc(b1-4)Gal(b1-4)Glc
# How it was run: as §1
# [14] = biological target: Gal(b1-4)GlcNAc(b1-3)Gal(b1-4)GlcNAc
# How it was run: as §1
# [15] = biological target: Gal(b1-4)GlcNAc(b1-3)Gal(b1-4)GlcNAc(b1-3)Gal(b1-4)GlcNAc(b1-3)Gal(b1-4)GlcNAc(b1-2)[Gal(b1-4)GlcNAc(b1-3)Gal(b1-4)GlcNAc(b1-3)Gal(b1-4)GlcNAc(b1-3)Gal(b1-4)GlcNAc(b1-6)]Man(a1-6)[Gal(b1-4)GlcNAc(b1-3)Gal(b1-4)GlcNAc(b1-3)Gal(b1-4)GlcNAc(b1-3)Gal(b1-4)GlcNAc(b1-2)Man(a1-3)]Man(b1-4)GlcNAc(b1-4)[Fuc(a1-6)]GlcNAc
# How it was run: as §1
# [16] = biological target: Gal6P(b1-4)GlcNAc
# How it was run: as §1
# [17] = biological target: Gal6S(b1-4)GlcNAc
# How it was run: as §1
# [18] = biological target: GalNAc(b1-3)Gal(a1-4)Gal(b1-4)GlcNAc
# How it was run: as §1
# [19] = biological target: GalNAc(b1-3)Gal(a1-4)Gal(b1-4)GlcNAc(b1-3)Gal(b1-4)Glc
# How it was run: as §1
# [20] = biological target: GalNAc(b1-4)GlcNAc(b1-3)GalNAc(b1-4)GlcNAc
# How it was run: as §1
# [21] = biological target: GalNAc3S(b1-4)[Fuc(a1-3)]GlcNAc
# How it was run: as §1
# [22] = biological target: Glc(b1-4)Glc
# How it was run: as §1
# [23] = biological target: GlcNAc(a1-4)Gal(b1-4)GlcNAc
# How it was run: as §1
# [24] = biological target: GlcNAc(b1-3)Gal(b1-4)GlcNAc(b1-3)Gal(b1-4)GlcNAc(b1-3)Gal(b1-4)GlcNAc(b1-2)Man(a1-3)[GlcNAc(b1-3)Gal(b1-4)GlcNAc(b1-3)Gal(b1-4)GlcNAc(b1-3)Gal(b1-4)GlcNAc(b1-2)Man(a1-6)]Man(b1-4)GlcNAc(b1-4)GlcNAc
# How it was run: as §1
# [25] = biological target: GlcNAc(b1-3)GalNAc
# How it was run: as §1
# [26] = biological target: GlcNAc(b1-4)GlcNAc(b1-4)GlcNAc(b1-4)GlcNAc(b1-4)GlcNAc(b1-4)GlcNAc
# How it was run: as §1
# [27] = biological target: GlcNAc(b1-6)GalNAc
# How it was run: as §1
# [28] = biological target: Man(a1-3)[Man(a1-6)]Man(a1-6)[Man(a1-2)Man(a1-3)]Man(b1-4)GlcNAc(b1-4)GlcNAc
# How it was run: as §1
# [29] = biological target: Man(a1-3)[Man(a1-6)]Man(b1-4)GlcNAc(b1-4)GlcNAc
# How it was run: as §1
# [30] = biological target: Man(a1-3)[Man(a1-6)]Man(b1-4)GlcNAc(b1-4)[Fuc(a1-6)]GlcNAc
# How it was run: as §1
binder,measurement,setting,value
DC-ASGPR S+GEE (Homo sapiens) (protein) MTRTYENFQYLENKVKVQGFKNGPLPLQSLLQRLRSGPCHLLLSLGLGLLLLVIICVVGFQNSKFQRDLVTLRTDFSNFTSNTVAEIQALTSQGSSLEETIASLKAEVEGFKQERQAVHSEMLLRVQQLVQDLKKLTCQVATINNNGEEASTEGTCCPVNWVEHQDSCYWFSHSGMSWAEAEKYCQLKNAHLVVINSREEQNFVQKYLGSAYTWMGLSDPEGAWKWVDGTDYATGFQNWKPGQPDDWQGHGLGGGEDCAHFHPDGRWNDDVCQRPYHWVCEAGLGQTSQESH,glycan array binding signal (z-score),[1],0.011
same,glycan array binding signal (z-score),[2],-0.28
same,glycan array binding signal (z-score),[3],3.42
same,glycan array binding signal (z-score),[4],0.807
same,glycan array binding signal (z-score),[5],3.75
same,glycan array binding signal (z-score),[6],4
same,glycan array binding signal (z-score),[7],-0.015
same,glycan array binding signal (z-score),[8],-0.224
same,glycan array binding signal (z-score),[9],4.91
same,glycan array binding signal (z-score),[10],3.92
same,glycan array binding signal (z-score),[11],3.77
same,glycan array binding signal (z-score),[12],-0.332
same,glycan array binding signal (z-score),[13],-0.315
same,glycan array binding signal (z-score),[14],-0.268
same,glycan array binding signal (z-score),[15],-0.145
same,glycan array binding signal (z-score),[16],-0.321
same,glycan array binding signal (z-score),[17],-0.262
same,glycan array binding signal (z-score),[18],4.67
same,glycan array binding signal (z-score),[19],4.39
same,glycan array binding signal (z-score),[20],3.84
same,glycan array binding signal (z-score),[21],-0.27
same,glycan array binding signal (z-score),[22],-0.376
same,glycan array binding signal (z-score),[23],-0.318
same,glycan array binding signal (z-score),[24],-0.276
same,glycan array binding signal (z-score),[25],-0.312
same,glycan array binding signal (z-score),[26],-0.22
same,glycan array binding signal (z-score),[27],3.74
same,glycan array binding signal (z-score),[28],-0.252
same,glycan array binding signal (z-score),[29],-0.021
same,glycan array binding signal (z-score),[30],-0.295
